Common to all, as to experiment: DAPPL (digital affinity profiling via proximity ligation, sequencing); 10 mM Tris-HCl pH 7.5, 50 mM NaCl, 1 mM DTT, 4% glycerol, room temperature, 30 min; GST-TFs on glutathione beads, 16-mer random dsDNA library, 0.1% formaldehyde crosslink after washing; high values mean tight binding
The target in assay [1] is T1, FLI1 (Homo sapiens, UniProt Q01543 1-452).
T1 sequence: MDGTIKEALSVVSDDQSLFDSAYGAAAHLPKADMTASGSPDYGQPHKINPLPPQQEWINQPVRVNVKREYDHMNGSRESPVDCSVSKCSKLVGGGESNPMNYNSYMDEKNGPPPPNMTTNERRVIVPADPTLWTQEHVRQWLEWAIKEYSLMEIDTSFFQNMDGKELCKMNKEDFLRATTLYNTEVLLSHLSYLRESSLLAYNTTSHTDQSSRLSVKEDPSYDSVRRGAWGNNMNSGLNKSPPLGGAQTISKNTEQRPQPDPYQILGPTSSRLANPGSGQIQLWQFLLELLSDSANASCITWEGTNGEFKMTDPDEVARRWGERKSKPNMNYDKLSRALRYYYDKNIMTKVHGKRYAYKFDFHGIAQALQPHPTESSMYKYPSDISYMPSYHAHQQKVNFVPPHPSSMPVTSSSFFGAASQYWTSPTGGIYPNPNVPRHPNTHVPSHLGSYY
Particulars: protein: recombinant; tags: N-terminal GST; dsDNA, one strand shown. A digest of the protocol: (§1)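 Pools were built from human transcription factors expressed in yeast as GST fusions, captured on glutathione beads and DNA-barcoded, along with a tag-only sample. Incubation with 200 nmole of a 16-mer random double-stranded DNA library lasted 30 min at room temperature in Tris/NaCl/DTT/glycerol buffer, and was followed by washing, 0.1% formaldehyde crosslinking, proximity ligation, PCR amplification and Illumina NextSeq500 sequencing. Binding signal is the quotient of each hexamer's read frequency for a factor and its frequency for the tag-only sample.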

Assay [2] deals with T2, ELK1 (Homo sapiens, UniProt P19419 1-428).
T2 sequence: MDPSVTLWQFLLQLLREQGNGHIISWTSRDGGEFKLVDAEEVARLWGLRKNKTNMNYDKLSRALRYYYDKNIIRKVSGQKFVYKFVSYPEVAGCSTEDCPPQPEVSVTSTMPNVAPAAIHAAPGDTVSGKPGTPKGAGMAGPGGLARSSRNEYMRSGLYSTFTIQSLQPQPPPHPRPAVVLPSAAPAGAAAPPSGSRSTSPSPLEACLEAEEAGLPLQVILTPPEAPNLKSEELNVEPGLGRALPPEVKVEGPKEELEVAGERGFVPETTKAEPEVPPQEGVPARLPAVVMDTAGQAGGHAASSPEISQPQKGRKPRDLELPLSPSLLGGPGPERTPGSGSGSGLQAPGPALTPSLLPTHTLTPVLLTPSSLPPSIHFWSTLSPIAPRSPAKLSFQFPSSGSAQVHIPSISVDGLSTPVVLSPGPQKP
The following applies: protein: recombinant; tags: N-terminal GST; dsDNA, one strand shown. A digest of the protocol:
as §1

Assay [3] deals with T3, GABPA (Homo sapiens, UniProt Q06546 1-454).
T3 sequence: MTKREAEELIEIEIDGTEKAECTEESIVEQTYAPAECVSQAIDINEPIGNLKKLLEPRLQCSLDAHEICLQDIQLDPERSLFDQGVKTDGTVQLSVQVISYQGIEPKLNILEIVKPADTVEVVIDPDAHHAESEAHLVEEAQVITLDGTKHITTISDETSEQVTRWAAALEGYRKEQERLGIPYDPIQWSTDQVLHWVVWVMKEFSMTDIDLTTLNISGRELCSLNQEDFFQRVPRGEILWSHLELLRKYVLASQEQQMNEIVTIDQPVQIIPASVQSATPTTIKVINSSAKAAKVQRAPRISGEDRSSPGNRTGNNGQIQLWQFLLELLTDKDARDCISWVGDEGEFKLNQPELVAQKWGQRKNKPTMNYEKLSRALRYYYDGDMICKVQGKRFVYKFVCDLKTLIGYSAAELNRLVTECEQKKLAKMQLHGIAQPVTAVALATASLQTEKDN
The following applies: protein: recombinant; tags: N-terminal GST; dsDNA, one strand shown. A digest of the protocol: as §1

Assay [4] deals with T4, ERG (Homo sapiens, UniProt P11308 1-479).
T4 sequence: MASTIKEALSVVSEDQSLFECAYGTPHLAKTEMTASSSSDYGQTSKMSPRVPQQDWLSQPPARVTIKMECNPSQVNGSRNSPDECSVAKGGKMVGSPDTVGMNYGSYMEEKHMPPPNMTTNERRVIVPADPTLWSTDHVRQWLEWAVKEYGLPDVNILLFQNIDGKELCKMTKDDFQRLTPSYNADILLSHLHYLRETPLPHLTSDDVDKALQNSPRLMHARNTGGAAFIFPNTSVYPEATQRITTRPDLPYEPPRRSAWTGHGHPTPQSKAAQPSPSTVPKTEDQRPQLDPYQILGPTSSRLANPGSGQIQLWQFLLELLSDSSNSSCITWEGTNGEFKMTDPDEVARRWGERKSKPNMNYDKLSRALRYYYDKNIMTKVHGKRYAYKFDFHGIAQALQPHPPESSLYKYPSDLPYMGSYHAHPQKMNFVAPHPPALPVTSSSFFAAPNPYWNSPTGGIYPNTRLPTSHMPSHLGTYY
The following applies: protein: recombinant; tags: N-terminal GST; dsDNA, one strand shown. A digest of the protocol: as §1

Assay [5] deals with ELF1 (Homo sapiens, UniProt P32519 1-619). Particulars: protein: recombinant; tags: N-terminal GST; dsDNA, one strand shown. An outline of the steps: as §1
ELF1, sequence (P32519 whole entry): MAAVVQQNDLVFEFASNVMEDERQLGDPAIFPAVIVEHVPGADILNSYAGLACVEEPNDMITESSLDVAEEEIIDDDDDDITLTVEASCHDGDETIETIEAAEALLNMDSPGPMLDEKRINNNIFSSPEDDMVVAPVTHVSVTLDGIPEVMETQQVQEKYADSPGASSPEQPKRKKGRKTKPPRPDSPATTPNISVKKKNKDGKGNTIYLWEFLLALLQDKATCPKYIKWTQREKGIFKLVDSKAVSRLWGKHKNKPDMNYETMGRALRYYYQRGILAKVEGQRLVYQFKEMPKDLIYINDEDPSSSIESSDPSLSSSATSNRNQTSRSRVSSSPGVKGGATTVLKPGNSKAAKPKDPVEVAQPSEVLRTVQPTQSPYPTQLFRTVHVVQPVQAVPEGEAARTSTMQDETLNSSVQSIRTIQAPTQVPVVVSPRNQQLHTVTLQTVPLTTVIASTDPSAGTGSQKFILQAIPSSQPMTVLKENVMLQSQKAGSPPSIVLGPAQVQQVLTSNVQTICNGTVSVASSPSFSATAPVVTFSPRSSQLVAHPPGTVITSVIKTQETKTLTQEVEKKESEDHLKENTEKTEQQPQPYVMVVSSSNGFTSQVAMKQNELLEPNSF
Assay [6] deals with T5, EHF (Homo sapiens, UniProt Q9NZC4 1-300).
T5 sequence: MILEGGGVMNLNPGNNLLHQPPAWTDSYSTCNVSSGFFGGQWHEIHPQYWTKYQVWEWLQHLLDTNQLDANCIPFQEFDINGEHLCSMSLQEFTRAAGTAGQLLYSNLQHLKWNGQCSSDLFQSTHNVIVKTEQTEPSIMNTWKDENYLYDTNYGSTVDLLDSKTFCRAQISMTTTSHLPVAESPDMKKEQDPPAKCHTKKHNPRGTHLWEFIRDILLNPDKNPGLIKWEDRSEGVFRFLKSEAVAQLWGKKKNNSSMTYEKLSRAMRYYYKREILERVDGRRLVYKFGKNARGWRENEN
Particulars: protein: recombinant; tags: N-terminal GST; dsDNA, one strand shown. A digest of the protocol:
as §1

Assay [7] addresses SPI1 (Homo sapiens, UniProt P17947 1-270). Particulars: protein: recombinant; tags: N-terminal GST; dsDNA, one strand shown. An outline of the steps:
as §1

In assay [8] the target is SPIB (Homo sapiens, UniProt Q01892 1-262). The following applies: protein: recombinant; tags: N-terminal GST; dsDNA, one strand shown. A digest of the protocol:
as §1

The target of assay [9] is T6, ELK3 (Homo sapiens, UniProt P41970 1-407).
T6 sequence: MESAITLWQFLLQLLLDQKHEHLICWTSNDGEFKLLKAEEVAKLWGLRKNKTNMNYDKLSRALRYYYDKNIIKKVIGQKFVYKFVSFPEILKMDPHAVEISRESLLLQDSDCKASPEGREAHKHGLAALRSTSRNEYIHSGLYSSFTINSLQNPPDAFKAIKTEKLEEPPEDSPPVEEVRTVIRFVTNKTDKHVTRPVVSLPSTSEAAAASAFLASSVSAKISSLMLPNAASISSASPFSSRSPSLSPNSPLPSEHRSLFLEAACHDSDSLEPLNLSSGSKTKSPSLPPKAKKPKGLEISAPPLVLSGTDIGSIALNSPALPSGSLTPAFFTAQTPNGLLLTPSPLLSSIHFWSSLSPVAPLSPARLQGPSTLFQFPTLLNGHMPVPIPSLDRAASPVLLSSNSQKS
Particulars: protein: recombinant; tags: N-terminal GST; dsDNA, one strand shown. A digest of the protocol: as §1

Assay [10] addresses T7, FEV (Homo sapiens, UniProt Q99581 1-238).
T7 sequence: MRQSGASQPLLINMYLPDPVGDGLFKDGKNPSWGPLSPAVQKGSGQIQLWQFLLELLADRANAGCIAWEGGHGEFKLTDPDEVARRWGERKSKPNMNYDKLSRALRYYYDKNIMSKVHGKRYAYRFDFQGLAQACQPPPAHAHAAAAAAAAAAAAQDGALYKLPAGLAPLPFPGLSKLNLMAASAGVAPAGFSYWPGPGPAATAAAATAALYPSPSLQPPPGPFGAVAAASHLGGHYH
Particulars: protein: recombinant; tags: N-terminal GST; dsDNA, one strand shown. A digest of the protocol:
as §1

For assay [11], the target named is ETV5 (Homo sapiens, UniProt P41161 1-510). The following applies: protein: recombinant; tags: N-terminal GST; dsDNA, one strand shown. A digest of the protocol: as §1
ETV5, sequence (P41161 whole entry): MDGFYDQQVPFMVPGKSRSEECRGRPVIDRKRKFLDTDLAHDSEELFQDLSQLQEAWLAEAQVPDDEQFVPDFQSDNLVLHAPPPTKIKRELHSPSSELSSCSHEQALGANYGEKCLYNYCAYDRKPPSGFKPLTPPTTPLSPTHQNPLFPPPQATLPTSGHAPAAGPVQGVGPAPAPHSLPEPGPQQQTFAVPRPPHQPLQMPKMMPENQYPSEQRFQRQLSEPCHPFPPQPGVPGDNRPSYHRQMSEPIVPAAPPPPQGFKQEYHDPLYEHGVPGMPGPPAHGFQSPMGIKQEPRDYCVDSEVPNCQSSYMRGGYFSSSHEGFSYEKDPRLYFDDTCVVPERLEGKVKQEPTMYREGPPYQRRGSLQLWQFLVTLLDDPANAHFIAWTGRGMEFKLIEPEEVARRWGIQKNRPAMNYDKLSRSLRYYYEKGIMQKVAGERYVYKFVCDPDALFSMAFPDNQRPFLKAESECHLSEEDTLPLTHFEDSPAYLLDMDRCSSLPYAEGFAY
Assay [12] deals with HSF1 (Homo sapiens, UniProt Q00613 1-529). The following applies: protein: recombinant; tags: N-terminal GST; chain copies: 3; dsDNA, one strand shown. A digest of the protocol: as §1
HSF1, sequence (Q00613 whole entry): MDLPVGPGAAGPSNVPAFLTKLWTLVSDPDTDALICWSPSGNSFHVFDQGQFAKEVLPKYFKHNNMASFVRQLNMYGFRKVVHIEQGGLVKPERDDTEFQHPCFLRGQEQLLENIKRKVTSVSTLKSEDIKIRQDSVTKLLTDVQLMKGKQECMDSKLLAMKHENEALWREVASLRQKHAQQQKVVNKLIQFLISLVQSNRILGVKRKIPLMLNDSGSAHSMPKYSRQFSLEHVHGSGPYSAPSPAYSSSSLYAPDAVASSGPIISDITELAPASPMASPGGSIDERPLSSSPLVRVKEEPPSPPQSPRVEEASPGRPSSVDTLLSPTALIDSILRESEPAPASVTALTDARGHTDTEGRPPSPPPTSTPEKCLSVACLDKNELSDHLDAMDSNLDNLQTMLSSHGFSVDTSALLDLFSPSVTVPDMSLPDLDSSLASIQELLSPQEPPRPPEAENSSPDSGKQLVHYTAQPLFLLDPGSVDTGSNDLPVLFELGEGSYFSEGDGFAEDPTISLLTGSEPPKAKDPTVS
The target of assay [13] is T8, SPIC (Homo sapiens, UniProt Q8N5J4 1-248).
T8 sequence: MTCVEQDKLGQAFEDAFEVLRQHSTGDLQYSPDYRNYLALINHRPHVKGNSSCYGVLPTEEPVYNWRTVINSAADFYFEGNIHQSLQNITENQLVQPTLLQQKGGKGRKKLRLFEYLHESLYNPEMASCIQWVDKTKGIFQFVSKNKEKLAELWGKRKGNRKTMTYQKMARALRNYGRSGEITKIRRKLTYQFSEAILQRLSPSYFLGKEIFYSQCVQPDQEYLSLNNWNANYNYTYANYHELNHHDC
The following applies: protein: recombinant; tags: N-terminal GST; dsDNA, one strand shown. An outline of the steps:
as §1

The target in assay [14] is ELF4 (Homo sapiens, UniProt Q99607 1-663). Particulars: protein: recombinant; tags: N-terminal GST; dsDNA, one strand shown. A digest of the protocol:
as §1

Assay [15] deals with T9, ELK4 (Homo sapiens, UniProt P28324-2 1-405).
T9 sequence: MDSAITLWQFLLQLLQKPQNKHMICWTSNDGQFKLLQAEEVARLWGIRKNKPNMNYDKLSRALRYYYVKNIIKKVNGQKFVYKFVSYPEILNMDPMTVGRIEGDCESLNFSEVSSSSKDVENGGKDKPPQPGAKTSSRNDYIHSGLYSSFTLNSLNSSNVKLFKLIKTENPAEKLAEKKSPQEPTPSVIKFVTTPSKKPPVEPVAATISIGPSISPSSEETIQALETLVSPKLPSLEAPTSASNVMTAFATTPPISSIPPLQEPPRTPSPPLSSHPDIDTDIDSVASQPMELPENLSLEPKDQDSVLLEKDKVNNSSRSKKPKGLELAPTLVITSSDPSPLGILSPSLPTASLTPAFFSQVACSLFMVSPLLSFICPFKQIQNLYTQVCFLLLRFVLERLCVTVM
The following applies: protein: recombinant; tags: N-terminal GST; dsDNA, one strand shown. A digest of the protocol:
as §1

Assay [16] has as its target T10, ETV2 (Homo sapiens, UniProt O00321 1-342).
T10 sequence: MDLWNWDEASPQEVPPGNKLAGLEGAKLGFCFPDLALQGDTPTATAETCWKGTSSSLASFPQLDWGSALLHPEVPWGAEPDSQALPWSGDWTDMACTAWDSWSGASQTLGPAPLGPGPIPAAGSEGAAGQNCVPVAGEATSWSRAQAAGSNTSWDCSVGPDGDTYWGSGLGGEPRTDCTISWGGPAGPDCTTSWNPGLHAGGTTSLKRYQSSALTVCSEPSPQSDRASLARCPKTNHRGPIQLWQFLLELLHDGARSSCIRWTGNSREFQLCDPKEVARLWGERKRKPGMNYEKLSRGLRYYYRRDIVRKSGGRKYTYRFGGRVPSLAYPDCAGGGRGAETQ
Particulars: protein: recombinant; tags: N-terminal GST; dsDNA, one strand shown. A digest of the protocol:
as §1

The target in assay [17] is T11, ELF3 (Homo sapiens, UniProt P78545 1-371).
T11 sequence: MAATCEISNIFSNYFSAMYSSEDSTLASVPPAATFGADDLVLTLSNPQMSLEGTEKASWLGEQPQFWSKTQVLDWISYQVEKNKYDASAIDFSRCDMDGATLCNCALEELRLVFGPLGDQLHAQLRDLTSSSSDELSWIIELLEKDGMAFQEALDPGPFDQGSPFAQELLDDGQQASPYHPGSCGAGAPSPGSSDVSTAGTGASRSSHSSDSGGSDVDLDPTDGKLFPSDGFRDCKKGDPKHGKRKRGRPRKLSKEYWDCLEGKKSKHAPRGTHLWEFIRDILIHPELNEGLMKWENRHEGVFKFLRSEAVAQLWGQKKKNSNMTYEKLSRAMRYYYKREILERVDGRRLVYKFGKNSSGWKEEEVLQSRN
The following applies: protein: recombinant; tags: N-terminal GST; dsDNA, one strand shown. A digest of the protocol: as §1

Assay [18] concerns the target CRX (Homo sapiens, UniProt O43186 1-299). Particulars: protein: recombinant; tags: N-terminal GST; dsDNA, one strand shown. An outline of the steps: as §1
Assay [19] has as its target ETV1 (Homo sapiens, UniProt P50549 1-477). The following applies: protein: recombinant; tags: N-terminal GST; dsDNA, one strand shown. An outline of the steps: as §1

ETV1, sequence (P50549 whole entry): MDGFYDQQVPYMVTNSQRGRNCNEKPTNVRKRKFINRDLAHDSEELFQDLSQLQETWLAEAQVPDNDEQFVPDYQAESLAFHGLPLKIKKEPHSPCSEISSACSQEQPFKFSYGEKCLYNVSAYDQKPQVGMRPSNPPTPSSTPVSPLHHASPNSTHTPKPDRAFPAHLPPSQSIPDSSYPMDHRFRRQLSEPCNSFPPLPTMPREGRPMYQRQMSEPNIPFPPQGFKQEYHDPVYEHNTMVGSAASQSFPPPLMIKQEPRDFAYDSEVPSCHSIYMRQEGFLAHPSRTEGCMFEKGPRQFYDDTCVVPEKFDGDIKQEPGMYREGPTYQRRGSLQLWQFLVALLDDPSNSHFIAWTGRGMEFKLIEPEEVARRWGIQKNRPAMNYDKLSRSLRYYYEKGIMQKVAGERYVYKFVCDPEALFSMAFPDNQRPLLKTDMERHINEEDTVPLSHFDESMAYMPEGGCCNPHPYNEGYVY
SPIB, sequence (Q01892 whole entry): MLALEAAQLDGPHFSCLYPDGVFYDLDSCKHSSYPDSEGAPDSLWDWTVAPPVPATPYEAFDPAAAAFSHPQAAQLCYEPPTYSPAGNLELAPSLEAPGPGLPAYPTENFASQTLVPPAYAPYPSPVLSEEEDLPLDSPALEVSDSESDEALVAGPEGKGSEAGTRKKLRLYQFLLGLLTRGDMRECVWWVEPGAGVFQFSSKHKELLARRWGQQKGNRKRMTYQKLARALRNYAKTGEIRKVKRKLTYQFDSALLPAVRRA
CRX, sequence (O43186 whole entry): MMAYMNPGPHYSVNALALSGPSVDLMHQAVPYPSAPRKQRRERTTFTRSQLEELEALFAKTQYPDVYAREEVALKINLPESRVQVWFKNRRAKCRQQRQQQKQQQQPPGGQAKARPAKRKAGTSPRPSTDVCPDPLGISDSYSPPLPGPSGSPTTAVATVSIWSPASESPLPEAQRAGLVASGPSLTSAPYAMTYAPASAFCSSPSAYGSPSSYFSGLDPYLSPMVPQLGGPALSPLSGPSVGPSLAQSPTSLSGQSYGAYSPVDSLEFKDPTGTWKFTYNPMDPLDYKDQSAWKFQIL
ELF4, sequence (Q99607 whole entry): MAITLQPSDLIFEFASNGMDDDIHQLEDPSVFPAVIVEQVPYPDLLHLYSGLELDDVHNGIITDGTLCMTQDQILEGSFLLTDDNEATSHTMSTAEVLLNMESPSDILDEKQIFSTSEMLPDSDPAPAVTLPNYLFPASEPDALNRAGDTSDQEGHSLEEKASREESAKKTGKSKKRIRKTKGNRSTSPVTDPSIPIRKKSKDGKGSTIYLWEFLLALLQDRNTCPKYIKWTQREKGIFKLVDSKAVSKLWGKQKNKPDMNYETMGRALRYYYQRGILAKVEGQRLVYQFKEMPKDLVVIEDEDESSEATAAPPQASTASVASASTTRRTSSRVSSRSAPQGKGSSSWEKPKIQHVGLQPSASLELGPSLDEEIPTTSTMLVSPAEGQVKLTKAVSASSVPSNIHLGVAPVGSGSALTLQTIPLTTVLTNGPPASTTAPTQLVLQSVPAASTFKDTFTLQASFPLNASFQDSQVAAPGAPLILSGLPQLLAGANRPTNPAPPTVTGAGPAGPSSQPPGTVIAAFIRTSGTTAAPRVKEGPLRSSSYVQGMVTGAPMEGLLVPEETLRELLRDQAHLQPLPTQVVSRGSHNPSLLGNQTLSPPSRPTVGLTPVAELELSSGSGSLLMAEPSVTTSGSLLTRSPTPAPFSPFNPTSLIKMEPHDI

Consider TATGCA, for which the binding signal is 1.24 fold enrichment (6-mer frequency, TF over GST control) in [1]; 1.24 fold enrichment (6-mer frequency, TF over GST control) in assay [2]; 1.24 fold enrichment (6-mer frequency, TF over GST control) in assay [3]; 1.26 fold enrichment (6-mer frequency, TF over GST control) in assay [4]; 1.18 fold enrichment (6-mer frequency, TF over GST control) in assay [5]; 1.12 fold enrichment (6-mer frequency, TF over GST control) in assay [6]. The binding signal in assay [7] was 1.34 fold enrichment (6-mer frequency, TF over GST control); in [8] it was 1.25 fold enrichment (6-mer frequency, TF over GST control); in assay [9], 1.15 fold enrichment (6-mer frequency, TF over GST control); in [10], 1.26 fold enrichment (6-mer frequency, TF over GST control); in [11] it was 1.18 fold enrichment (6-mer frequency, TF over GST control); in assay [12] it was 1.1 fold enrichment (6-mer frequency, TF over GST control). For the same sequence, the binding signal is 1.24 fold enrichment (6-mer frequency, TF over GST control) in assay [13]; 1.27 fold enrichment (6-mer frequency, TF over GST control) in assay [14]; 1.37 fold enrichment (6-mer frequency, TF over GST control) in assay [15]; 1.37 fold enrichment (6-mer frequency, TF over GST control) in [16]; 1.25 fold enrichment (6-mer frequency, TF over GST control) in assay [17]; 1.22 fold enrichment (6-mer frequency, TF over GST control) in [18]. The binding signal in assay [19] is 1.19 fold enrichment (6-mer frequency, TF over GST control).

Source of the values: PMC7862700, “An all-to-all approach to the identification of sequence-specific readers for epigenetic DNA modifications on cytosine”.
